Test results: PubChem BioAssay (NCATS)
Records with an inconclusive call do not appear. Activity calls are given as the source filed them. The call rests on the fitted dose curve; in most records, active means well fitted curve in the direction sought with a large enough effect; inconclusive means small, poorly fitted or top-dose-only effect, or another doubt; inactive means no such curve, though single readings can be large; an effect the other way counts as inactive or inconclusive.

Columns and labels:
NIH3T3 = test: qHTS assay to identify novel small-molecules to repurpose for Merkel cell carcinoma treatment (AID 1296009); details: MCC and control cell lines, CellTiter-Glo viability, 72 h; at 44.8 µM (top of the series) unless noted; further: nearly all actives have a fitted effect of over 60% in size
In short: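 Luminescence from CellTiter-Glo, read 10 min after addition at room temperature, reported viability following a 72 hr, 37 degree celsius treatment with NPC or MIPE compounds in titration; values normalized to plate controls.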

C33A = test: Primary qHTS to identify gynecologic anti-cancer compounds using libraries of approved drugs and bioactive compounds (AID 1345084); details: Gynecologic cancer cell panel viability, ATPlite luminescence, 48 h; series mostly up to 57.5 µM; further: on the % scale 0 is the no-effect control and ±100 the full control effect; nearly all actives have a fitted effect of over 55% in size
In short: (§1)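 ATP-based viability (ATPlite), 1,000 cells/well, 16 h pre-incubation, 48 h compound at 37 C, 5% CO2, 15 min RT before read.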

CAOV3 = test: as above; details: Gynecologic cancer cell panel viability, ATPlite luminescence, 48 h; series mostly up to 57.5 µM
In short: as §1

CASKI = test: as above; details: Gynecologic cancer cell panel viability, ATPlite luminescence, 48 h; series mostly up to 57.5 µM
In short: as §1

Es-2 = test: as above; details: Gynecologic cancer cell panel viability, ATPlite luminescence, 48 h; series mostly up to 57.5 µM
In short: as §1

HeLa = test: as above; details: Gynecologic cancer cell panel viability, ATPlite luminescence, 48 h; series mostly up to 57.5 µM
In short: as §1

Hek293T = test: as above; details: Gynecologic cancer cell panel viability, ATPlite luminescence, 48 h, control line for the selectivity index; series mostly up to 57.5 µM
In short: as §1

JEG-3 = test: as above; details: Gynecologic cancer cell panel viability, ATPlite luminescence, 48 h; series mostly up to 57.5 µM
In short: as §1

COC(=O)[C@H](OC(C)=O)[C@H]1C(C)(C)C(=O)[C@H]2CC3=C4CC(=O)O[C@@H](c5ccoc5)[C@]4(C)CCC3[C@@]1(C)C2=O (stereo partly drawn)
inactive: outcome (NIH3T3) inactive [at 17.4 µM] | Potency (C33A) | Potency (CAOV3) | Potency (CASKI) | Potency (Es-2) | Potency (HeLa) | Potency (Hek293T) | Potency (JEG-3)

CCC(=O)N[C@@H]1Cc2ccccc2[C@H](c2ccccc2)C1
inactive: outcome (NIH3T3) | Potency (C33A) | Potency (CAOV3) | Potency (CASKI) | Potency (Es-2) | Potency (HeLa) | Potency (Hek293T) | Potency (JEG-3)

CC(=O)O[C@H](C[C@@H](C)[C@H]1C(=O)[C@H](O)[C@@]2(C)[C@@H]3CCC4C(C)(C)[C@@H](O[C@@H]5OC[C@H](O)[C@H](O)[C@H]5O)CC[C@@]45C[C@@]35CC[C@]12C)[C@@H]1OC1(C)C (stereo partly drawn)
inactive: outcome (NIH3T3) inactive [at 17.4 µM] | Potency (C33A) | Potency (CAOV3) | Potency (CASKI) | Potency (Es-2) | Potency (HeLa) | Potency (Hek293T) | Potency (JEG-3)

CC(NCc1ccc(OCc2cccc(F)c2)cc1)C(N)=O (stereo not drawn)
inactive: outcome (NIH3T3) | Potency (C33A) | Potency (CAOV3) | Potency (CASKI) | Potency (Es-2) | Potency (HeLa) | Potency (Hek293T) | Potency (JEG-3)

C[C@]12C=CC(=O)C=C1CC[C@@H]1[C@@H]2[C@@H](O)C[C@@]2(C)[C@H]1CC[C@]2(O)C(=O)COC(=O)CCC(=O)O
inactive: outcome (NIH3T3) | Potency (C33A) | Potency (CAOV3) | Potency (CASKI) | Potency (Es-2) | Potency (HeLa) | Potency (Hek293T) | Potency (JEG-3)

CC(=O)O[C@H]1CC[C@@]2(CI)C(=CC[C@@H]3[C@@H]2CC[C@]2(C)[C@@H]([C@H](C)CCCC(C)C)CC[C@@H]32)C1
inactive: outcome (NIH3T3) inactive [at 9.27 µM] | activity change, negative = cytotoxicity (C33A) 15% [at 11.6 µM] | activity change, negative = cytotoxicity (CAOV3) 9.25% [at 11.6 µM] | activity change, negative = cytotoxicity (CASKI) -2.47% [at 11.6 µM] | activity change, negative = cytotoxicity (Es-2) -1.33% [at 11.6 µM] | activity change, negative = cytotoxicity (HeLa) 10.9% [at 11.6 µM] | activity change, negative = cytotoxicity (Hek293T) 4.14% [at 11.6 µM] | activity change, negative = cytotoxicity (JEG-3) -2.55% [at 11.6 µM]

COc1cc(C2c3cc(O)c(OC)cc3CC(CO)C2CO)ccc1O (stereo not drawn)
inactive: outcome (NIH3T3) | Potency (C33A) | Potency (CAOV3) | Potency (CASKI) | Potency (Es-2) | Potency (HeLa) | Potency (Hek293T) | Potency (JEG-3)

Cc1coc2c1CC1OC1(C)CCC1OC1(C)C2 (stereo not drawn)
inactive: outcome (NIH3T3) | Potency (C33A) | Potency (CAOV3) | Potency (CASKI) | Potency (Es-2) | Potency (HeLa) | Potency (Hek293T) | Potency (JEG-3)

CC1[C@@H](O)[C@@H](O)C2[C@]3(C)C(C[C@H]4OC(=O)[C@H](O)[C@]1(O)[C@@]24C)C(C)(O)C[C@H](O)[C@H]3O (stereo partly drawn)
inactive: outcome (NIH3T3) inactive [at 17.4 µM] | Potency (C33A) | Potency (CAOV3) | Potency (CASKI) | Potency (Es-2) | Potency (HeLa) | Potency (Hek293T) | Potency (JEG-3)

CC(C)NC[C@H](O)COc1ccc(CCOCC2CC2)cc1
inactive: outcome (NIH3T3) | Potency (C33A) | Potency (CAOV3) | Potency (CASKI) | Potency (Es-2) | Potency (HeLa) | Potency (Hek293T) | Potency (JEG-3)

CC(=O)O[C@@H]1[C@@H](OC(=O)/C=C/c2ccccc2)[C@H](C)O[C@@H](O[C@H]2[C@@H]3C=CO[C@@H](O[C@@H]4O[C@H](CO)[C@@H](O)[C@H](O)[C@H]4O)[C@@H]3[C@@]3(CO)O[C@@H]23)[C@@H]1OC(C)=O
inactive: outcome (NIH3T3) inactive [at 17.4 µM] | Potency (C33A) | Potency (CAOV3) | Potency (CASKI) | Potency (Es-2) | Potency (HeLa) | Potency (Hek293T) | Potency (JEG-3)

CC1CCC2C(C)(C)C(O)CCC2(C)C12Cc1c(O)cc3c(c1O2)CN=C3N (stereo not drawn)
inactive: outcome (NIH3T3) | Potency (C33A) | Potency (CAOV3) | Potency (CASKI) | Potency (Es-2) | Potency (HeLa) | Potency (Hek293T) | Potency (JEG-3)

O=C(/C=C/c1ccc(O)cc1)OC[C@]12O[C@H]1[C@@H](O)[C@@H]1C=CO[C@@H](O[C@@H]3O[C@H](CO)[C@@H](O)[C@H](O)[C@H]3O)[C@@H]12
inactive: outcome (NIH3T3) inactive [at 17.4 µM] | Potency (C33A) | Potency (CAOV3) | Potency (CASKI) | Potency (Es-2) | Potency (HeLa) | Potency (Hek293T) | Potency (JEG-3)

COc1cc(/C=C/CO)ccc1O[C@@H]1O[C@H](CO)[C@@H](O)[C@H](O)[C@H]1O
inactive: outcome (NIH3T3) | Potency (C33A) | Potency (CAOV3) | Potency (CASKI) | Potency (Es-2) | Potency (HeLa) | Potency (Hek293T) | Potency (JEG-3)

CC(=O)OCC(=O)O[C@@H]1[C@H]2[C@@H](OC(=O)c3ccccc3)[C@@H](C)C[C@]2(O)[C@H](OC(C)=O)C2(C)[C@H]3CC(C)(C)C(=O)[C@@H]3CC1(OC(C)=O)[C@@H]2OC(C)=O (stereo partly drawn)
inactive: outcome (NIH3T3) inactive [at 17.4 µM] | Potency (C33A) | Potency (CAOV3) | Potency (CASKI) | Potency (Es-2) | Potency (HeLa) | Potency (Hek293T) | Potency (JEG-3)

C#Cc1cnc2[nH]c(=O)n(C(CC)CC)c2n1
inactive: outcome (NIH3T3) | Potency (C33A) | Potency (CAOV3) | Potency (CASKI) | Potency (Es-2) | Potency (HeLa) | Potency (Hek293T) | Potency (JEG-3)
